High-throughput results from PubChem BioAssay.
A selection: hits, their analogues and other compounds. The true share with any hit is near 19%.
TDP1 block: qHTS Assay for Inhibitors of Tyrosyl-DNA Phosphodiesterase (TDP1) | Tyrosyl-DNA phosphodiesterase 1 (Homo sapiens), Q9NUW8 | recombinant TDP1, AlphaScreen DNA substrate cleavage | Potency, µM (titrated, usually from 130 µM), without a hit: at the top dose activity change, negative = inhibition, most hits filed as inhibitors | hit rate 0.28% among 350,000 | AID 485290, 2010; further: potency means the concentration at half of the fitted maximal effect; nearly all actives have a fitted effect of over 40% in size
Target sequence (Q9NUW8 whole entry, looked up): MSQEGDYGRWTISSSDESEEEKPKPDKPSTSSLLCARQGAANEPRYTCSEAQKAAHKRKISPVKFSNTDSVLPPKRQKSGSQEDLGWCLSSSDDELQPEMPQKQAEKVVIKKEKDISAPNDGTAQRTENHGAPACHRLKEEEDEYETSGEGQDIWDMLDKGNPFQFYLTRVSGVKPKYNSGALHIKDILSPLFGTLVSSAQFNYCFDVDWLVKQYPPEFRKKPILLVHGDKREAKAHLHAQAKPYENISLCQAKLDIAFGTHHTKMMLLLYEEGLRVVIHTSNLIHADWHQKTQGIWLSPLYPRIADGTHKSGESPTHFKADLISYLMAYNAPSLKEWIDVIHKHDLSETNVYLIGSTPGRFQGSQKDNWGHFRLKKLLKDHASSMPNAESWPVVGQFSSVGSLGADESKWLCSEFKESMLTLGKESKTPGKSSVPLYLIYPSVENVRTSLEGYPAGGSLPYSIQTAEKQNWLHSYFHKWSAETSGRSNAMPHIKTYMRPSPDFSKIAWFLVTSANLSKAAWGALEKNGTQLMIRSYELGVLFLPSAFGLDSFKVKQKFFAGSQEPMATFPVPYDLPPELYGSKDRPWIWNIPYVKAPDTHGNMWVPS
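Recombinant human Tdp1 (E. coli-expressed, 1 nM final) preincubated with compounds 15 min at room temperature, then 5'-biotin/3'-phosphotyrosine-FITC DNA substrate (15 nM final) added for 5 min. AlphaScreen beads (10 ug/ml final) added 10 min; cleavage lowers signal.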
TDP1 cell noCPT: qHTS for Inhibitors of human tyrosyl-DNA phosphodiesterase 1 (TDP1): qHTS in cells in absence of CPT; DT40 Tdp1-/- hTDP1 cells, no CPT, ATP luminescence, 48 h; Potency, µM (doses to about 46.2 µM), for the others: at the highest dose activity change, negative = growth inhibition, most hits filed as inhibitors; hit rate 15% among 420,000; AID 686978, 2013; further: potency means the concentration at half of the fitted maximal effect; nearly all actives have a fitted effect of over 55% in size
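Chicken DT40 Tdp1-/- cells stably complemented with human TDP1 were seeded at 400 cells/well with DMSO in place of 20 nM camptothecin. After compound pinning, cells grew at least 48 hr at 37 °C; viability read by CellTiter-Glo luminescence.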
IL-1B inflam inh: qHTS for Inhibitors of Inflammasome Signaling: IL-1-beta AlphaLISA Primary Screen; THP-1 LPS/ATP IL-1B secretion, AlphaLISA, 16 h; stronger effect = lower value; activity change, % at 57.5 µM; hit rate 4.7% among 360,000; AID 743279, 2014; in the data active means activity change below about -50%; inconclusive means mostly about -30% to -49%
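Secreted IL-1B measured by AlphaLISA bead assay after 16 h compound exposure of THP-1 cells; compounds (final up to 57.5 uM) added 1 h before LPS (250 ng/mL) and ATP (1.25 mM) stimulation; lower signal means less secretion.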
Giardia killer: Small Molecules that selectively kill Giardia lamblia: qHTS | hit rate 0.15% among 340,000 | activity change, % at 7.66 µM, hits read low | AID 540267, 2011 | Giardia lamblia trophozoite viability; in the data active means activity change below about -80%; inconclusive means between about -30% and that limit;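 further: parasites exposed to compound for two days anaerobically before the ATP read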
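Luminescent ATP signal served as the viability read-out, measured 15-30 min after adding ATP detection reagent to trophozoites that had been incubated with compounds for 48 hrs at 37 deg C anaerobically at 100 cells/well.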
DT40 TDP1 CPT: qHTS for Inhibitors of human tyrosyl-DNA phosphodiesterase 1 (TDP1): qHTS in cells in presence of CPT; chicken DT40 Tdp1-/-;hTDP1 cells + 20 nM CPT, ATP luminescence, 48 h; hit rate 12% among 420,000; Potency, µM (highest dose often 46.2 µM), for inactives: top-dose activity change, negative = growth inhibition, most hits filed as inhibitors; AID 686979, 2013; further: potency means the concentration at half of the fitted maximal effect; nearly all actives have a fitted effect of over 55% in size
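Chicken DT40 Tdp1-/- cells stably complemented with human TDP1 were seeded at 400 cells/well in medium containing 20 nM camptothecin, exposed to pin-transferred compounds, and grown at 37 °C for at least 48 hr. Viability was read as ATP luminescence.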
ELG1 DNA repair: qHTS screen for small molecules that inhibit ELG1-dependent DNA repair in human embryonic kidney (HEK293T) cells expressing luciferase-tagged ELG1 | HEK293T ELG1-luciferase reporter, luminescence, 16 h; DNA damage induced by 5-fluorouridine | Potency, µM (titrated, usually from 46.1 µM), for inactives: at the highest dose activity change, negative = inhibition, hits mostly inhibitors | hit rate 2.3% among 330,000; further: potency means the concentration at half of the fitted maximal effect; nearly all actives have a fitted effect of over 55% in size
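Cells (2,000 per well) received 5-fluorouridine plus test compound or DMSO and were incubated 16 hr at 37 °C, 5% CO2. Luciferase activity was read by luminescence 30 min after ONE-Glo addition; signal suppression marked inhibition of damage-induced ELG1 function.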
Starred values were filed as active, the others as inactive; ? = inconclusive; · = no result shown; ! = a repeat was not active; [ ] = remark or other dose. Unless noted, the call rests on the fitted dose curve; in most records, active means well fitted curve in the direction sought with a large enough effect; inconclusive means small, poorly fitted or top-dose-only effect, or another doubt; inactive means no such curve, though single readings can be large; an effect the other way counts as inactive or inconclusive. On the % scale 0 is the no-effect control and ±100 the full control effect.

SMILES | TDP1 block | TDP1 cell noCPT | IL-1B inflam inh | Giardia killer | DT40 TDP1 CPT | ELG1 DNA repair
O=C(Oc1ccccc1)N1CCC2(CC1)CN(Cc1ccncc1)C2 | · | ? | · | · | -19.4% | ·
COC(=O)C1=C(c2cccc(OC)c2OC)C[C@@H]2CC[C@H]1N2C(=O)N1CCCC1 | · | · | 5.0 | ? | 20.6µM* | ·
Cc1oc(-c2ccc(Cl)cc2)nc1CN1CCC(C(=O)NCCCN2CCN(c3cccc(Cl)c3)CC2)CC1 | 8.1% | 2.59µM* | · | · | 5.17µM* | ·
O=[N+]([O-])c1ccc(Cl)c(Cl)c1Cl | 0.8% | -3.2% | -19.3 | -16.5 | 2.5% | 8.6%
COC(=O)C1=C(c2ccccc2)C[C@@H]2CC[C@H]1N2C(=O)NC1CC1 | · | · | 5.0 | 8.9 | -12.4% | ·
CCOC(=O)c1ccc2c(c1)N(C)C(=O)c1ccccc1S2 | · | ? | 13.2 | -2.6 | ? | -5.4%
CC(C)c1ccc2c(c1)C(N1CCNCC1)Cc1ccc(F)cc1S2 (stereo not given) | · | 25.9µM* | -97.3* | -10.9 | ? | ·
CCc1ccccc1NC(=O)Nc1cc(C(=O)NCc2ccc(C(C)C)cc2)ccc1N1CCCC1 | -1.2% | ? | · | · | ? | ·
COc1cc2c(c(OC)c1OC)-c1ccc(O)cc1[C@@H](NC(C)=O)CC2 | -1.7% | 0.164µM* | 50.2 | 20.5 | 0.231µM* | ?
CCC(C)C(=O)OC1C(O)C2C(CN3CC(C)CCC3[C@]2(C)O)C2C[C@]34O[C@@]5(O)C(OC(=O)C(C)(O)C(C)O)CCC3(C)C5C(OC(C)=O)C(OC(C)=O)C4[C@@]21O (stereo not given in full) | 6.2%[56.1 µM] | 6.5% | · | · | -0.9% | ·
CSc1ncc(CN2CCCC(C(=O)c3cccc(Cl)c3)C2)cn1 (stereo not given) | 5.1% | ? | -13.1 | 11.7 | 20.6µM* | -16.3%
CCC(C)NC(=O)c1c(N)n(CCCOC)c2nc3ccccc3nc12 (stereo not given) | -7.7% | ? | ? | 14.3 | -6.3% | 16.4µM*
CNc1ccc(C(=O)CC(O)CCC(C)C2OC(=O)CC(O)CC(=O)CC(O)CC(O)CC(O)CC(O)CC3(O)CC(O)C(C(=O)OC)C(CC(O[C@@H]4O[C@H](C)[C@@H](O)[C@H](N)[C@@H]4O)/C=C/C=C/C=C/C=C/C=C/C=C/C=C/C2C)O3)cc1 (stereo not given in full) | · | -24.1% | · | · | 3.2% | ·
CC(Cc1ccc2c(c1)OCO2)NO (stereo not given) | · | -18.6%[92.5 µM] | · | · | -2.3%[92.5 µM] | ·
COc1ccc(C(=O)C2CCCN(CC3CCCCC3)C2)cc1OC (stereo not given) | · | ? | -11.2 | · | ? | ·
O=C1NCCOC(=O)[C@@H](Cc2ccc(F)cc2)CC/C=C/C[C@@H]1CC(=O)N(CCO)Cc1ccccc1 | 0.1% | 23.1µM* | 1.7 | -1.5 | 20.6µM* | -22.3%
CC(=O)Nc1ccc(N=Cc2c(O)n(Cc3ccco3)c(=O)[nH]c2=O)cc1 | 17.8µM* | -4.9% | · | -6.5 | 1.9% | ?
[O]=[Cd] | 4.2% | 10.6% | · | · | -4.4% | ·
C=C1C=C(C(F)F)n2ncc(C(=O)NCc3ccccc3F)c2N1 | · | 11.2µM* | · | · | ? | ·
COc1cc2c(c(OC)c1OC)-c1ccc(O)cc1C(NC(C)=O)CC2 (stereo not given) | · | 0.184µM* | 66.6 | -19.5 | 0.206µM* | ·
O=C1CC2OCC=C3CN4CC[C@]56c7ccccc7N1C5C2[C@H]3C[C@H]46 (stereo not given in full) | 12.2% | · | · | · | · | ·
CC1Cc2cc(S(=O)(=O)N(Cc3ccccc3)C(C)C)ccc2N1C(=O)C1CCC1 (stereo not given) | 0.0% | 20.6µM* | · | · | ? | ·
CCCOc1ccc(C2SCC(=O)Nc3c2c(C)nn3-c2cccc(C)c2)cc1OC (stereo not given) | 2.9% | 20.6µM* | · | · | 16.4µM* | ·
CC(CCC(=O)O)C1CCC2C3C(=O)CC4CC(=O)CC[C@@]4(C)C3CC(=O)[C@]12C (stereo not given in full) | 13.9% | -4.4% | · | · | 5.9% | ·
O=C(Nc1cc2c(cc1C(=O)c1ccc(Br)cc1)OCCO2)c1ccc(Cl)cc1 | 2.9%[2.28 µM] | ? | · | · | 23.1µM* | ·
SMILES | TDP1 block | TDP1 cell noCPT | IL-1B inflam inh | Giardia killer | DT40 TDP1 CPT | ELG1 DNA repair
CCN1C[C@]2(C)CC[C@H](O)[C@@]34C5C[C@@H]6[C@@H](OC)C[C@@](O)(C5[C@H]6O)[C@@H](CC23)[C@@H]14 (stereo not given in full) | 3.7% | 3.0% | · | · | 6.0% | ·
COC(=O)C1=C(c2c(C)noc2C)C[C@@H]2CC[C@H]1N2C(=O)N1CCOCC1 | 0.8% | 3.5% | 11.4 | -12.4 | -9.7% | 22.9%
Cc1cccc(Cn2cccc(C(=O)Nc3cc(C)on3)c2=O)c1 | 0.0% | -22.7% | · | · | -23.0% | ·
N#Cc1ccc(CN2CC[C@@]3(CCCNC3)C2)cc1 | · | ? | · | · | 3.9% | ·
CN(C[C@H](Cc1ccccc1)N(C[C@H](c1ccccc1)N(CCc1ccccc1)N=O)N=O)N=O | 3.8% | 16.4µM* | -17.6 | -10.4 | ? | -0.8%
O=C(CCC(=O)N1CCOc2ccc(Cl)cc21)N1CCC2(CC1)OCCO2 | 0.2% | 28.0% | 9.5 | -8.8 | -1.8% | 22.7%
O=C(c1ccc(-c2ccccc2)c(F)c1)C1CCCN(CCO)C1 (stereo not given) | 7.4% | ? | -74.6* | 21.2 | ? | 11.6%
COc1ccccc1N1CCN(Cc2ccc(SC)cc2)CC1 | · | 20.6µM* | -6.0 | -19.9 | 16.4µM* | -21.8%
CC(Cc1ccsc1)NCc1cn[nH]c1-c1ccc(F)cc1F (stereo not given) | 0.0% | ? | -54.4* | -0.1 | ? | -3.4%
Cc1ccc2cc(CNCCc3ccccc3C)c(=O)[nH]c2c1 | 5.2% | 18.4µM* | -79.1* | -12.6 | ? | -10.9%
CCOC(=O)c1ccc(-[n+]2c(-c3ccccc3)cc(-c3ccccc3)cc2-c2ccccc2)cc1 | 3.6% | 0.731µM* | -98.8* | 17.1 | 1.03µM* | ?
Cc1cc(SCc2sc(-c3ccc(C(F)(F)F)c(F)c3)nc2C)ccc1OCC(=O)O | 9.5% | · | · | · | · | ·
O=C(CCN1CCN(c2ccccc2)CC1)c1ccc(Br)cc1 | · | 5.8µM* | -16.9 | -6.3 | 9.2µM* | 7.9%
COC(=O)C1=C(c2c(C)noc2C)C[C@@H]2CC[C@H]1N2C(=O)N1CCC(O)(c2ccc(Cl)cc2)CC1 | -0.3% | 20.6µM* | -5.0 | -17.2 | ? | ?
COc1cc(C2c3cc4c(c(O)c3CC3COC(=O)C32)OCO4)cc(OC)c1O (stereo not given) | 2.1% | ? | · | ? | 0.0708µM* | ·
